The source of these data is PubChem BioAssay (NCATS).

Several values for one entry are separate records, joined by “and”; a condition that tells them apart may be missing. Equal values may be shown once. Results filed as inconclusive are left out. Activity calls are given as the source filed them. Unless noted, the call rests on the fitted dose curve; in most records, active means well fitted curve in the direction sought with a large enough effect; inconclusive means small, poorly fitted or top-dose-only effect, or another doubt; inactive means no such curve, though single readings can be large; an effect the other way counts as inactive or inconclusive.

Experiment [1] can be described thus: Validation of Assay for Modulators of Lamin A Splicing (AID 1459; active means well fitted curve in the direction sought with a large enough effect in the signal ratio; the % refers to the signal ratio;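 further: cells exposed to compound for two days before reading; 0% is about no effect; ratio rise marks activators and ratio drop marks inhibitors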). The gist of the method: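 Splicing correction is reported by an EGFP-containing lamin A minigene in stably transfected S3 HeLa cells, while DsRed2 controls for viability and nonspecific signal. Cells are exposed to compounds for 48 hrs before the GFP over RFP ratio is taken.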
A short description of experiment [2]: qHTS Assay for Lipid Storage Modulators (AID 1519; calls by dose curve; on activity change, negative = inhibition: on the % scale 0 is the no-effect control and ±100 the full control effect). The following applies: Drosophila S3 cells, BODIPY lipid droplet/cell ratio, laser cytometry, cells loaded with oleic acid; for activity change, negative = inhibition: at 57.5 µM (top of the series). The gist of the method: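 Cells seeded at 5,000 per well were treated with compounds over a concentration series and loaded with oleic acid (400 uM, as added). Lipid droplet fluorescence (488 nm excitation, 500-530 nm channel) was read by laser-scanning cytometry and normalized to 20 uM Triacsin C.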
On the technique in general: qHTS replaces the single test concentration by a dilution series.

The target of experiment [3] is DNA repair nuclease/redox regulator APEX1 (Homo sapiens) (UniProt P27695). The experiment is described as follows: qHTS Validation Assay for Inhibitors of the Human Apurinic/apyrimidinic Endonuclease 1 (APE1) (AID 1705; further: potency means the concentration at half of the fitted maximal effect;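 on activity change, negative = inhibition: TAMRA fluorescence gain over two minutes as APE1 cuts a quenched THF abasic duplex; on the % scale 0 is the no-effect control and ±100 the full control effect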). The gist of the method: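 Endonuclease activity of human APE1 is followed as dequenching when the enzyme incises a tetrahydrofuran abasic site in a short duplex labelled 5'-TAMRA/3'-BHQ-2 (50 nM final), after 15 min enzyme–compound preincubation at room temperature.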
Sequence of DNA repair nuclease/redox regulator APEX1 (Homo sapiens) (P27695 whole entry, looked up): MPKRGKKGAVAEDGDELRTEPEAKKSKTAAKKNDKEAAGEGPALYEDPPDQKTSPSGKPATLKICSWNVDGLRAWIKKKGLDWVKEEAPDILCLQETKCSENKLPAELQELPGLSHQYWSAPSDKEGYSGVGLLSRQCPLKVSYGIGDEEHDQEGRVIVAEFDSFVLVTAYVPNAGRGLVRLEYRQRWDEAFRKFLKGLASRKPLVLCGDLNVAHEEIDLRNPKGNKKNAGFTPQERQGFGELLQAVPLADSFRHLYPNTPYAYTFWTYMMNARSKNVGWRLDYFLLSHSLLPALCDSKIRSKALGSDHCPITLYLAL

Experiment [4] is described as follows: Counterscreen for APE1 Inhibitors: Fluorescent Dye Displacement Validation Assay (AID 1707). Further: potency means the concentration at half of the fitted maximal effect.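 On activity change, negative = inhibition: plate controls were ThO with dsDNA and no compound for no effect and ThO without dsDNA for full effect.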 Put shortly: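 Loss of Thiazole Orange fluorescence marks promiscuous DNA binders. The dye (250 nM) is mixed with 50 nM abasic-site dsDNA in pH7.5 Tris buffer containing MgCl2, then compounds are added and emission is read once.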
Background: Counterscreens check selectivity or assay interference.

The target in experiment [5] is alpha-glucosidase (Oryza sativa, rice) (UniProt Q653V4). The experiment is described as follows: Counterscreen for Glucocerebrosidase Inhibitors: qHTS Assay for Rice alpha-Glucosidase at pH 5.0 (AID 997).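 Further: 0% = full activity with enzyme and -100% = basal without enzyme.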 Put shortly: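 Endpoint fluorogenic assay at pH 5.0: compounds (0.7 nM to 77 uM) titrated against 4 nM rice enzyme and 400 uM 4-MU-alpha-glucoside for 20 min at room temperature; NaOH/glycine stop, read ex 365/em 440 nm, Hill-fitted AC50.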

Experiment [6] in a line: qHTS for differential inhibitors of proliferation of Plasmodium falciparum line 7G8 (AID 1815).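 Further: parasite growth measured after three days of incubation.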 Further: potency means the concentration at half of the fitted maximal effect.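 On activity change, negative = inhibition: plate controls were vehicle wells for no effect and reference inhibitor wells for full effect.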
The nature of experiment [7]: qHTS for differential inhibitors of proliferation of Plasmodium falciparum line GB4 (AID 1816).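 Further: parasite growth measured after 72 h incubation.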 Further: potency means the concentration at half of the fitted maximal effect.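 On activity change, negative = inhibition: 0% = vehicle DMSO and -100% = reference inhibitor.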 As to conditions: Potency: Plasmodium falciparum GB4 proliferation inhibition.
Experiment [8] can be described thus: qHTS for differential inhibitors of proliferation of Plasmodium falciparum line D10 (AID 1877).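 Further: parasites grown with compound for 72 h before DNA staining.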 Further: potency means the concentration at half of the fitted maximal effect.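 On activity change, negative = inhibition: plate controls were vehicle wells for no effect and reference inhibitor wells for full effect.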
In experiment [9] the target is Endonuclease 4 (Escherichia coli (strain K12)) (UniProt P0A6C1). The experiment is described as follows: Counterscreen for APE1 Inhibitors: qHTS Validation Assay for Inhibitors of Endonuclease IV (AID 1708). Further: on the % scale 0 is the no-effect control and ±100 the full control effect. Put shortly:
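Incision of a double-stranded 50 nM TAMRA/BHQ-2 abasic substrate was followed kinetically (525/598 nm, reads every 60 s) after 15 min enzyme–compound preincubation with 2 nM EndoIV in pH 7.5 Tris buffer with MgCl2, DTT and Tween-20; concentration-response format.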

Experiment [10] is described as follows: qHTS for differential inhibitors of proliferation of Plasmodium falciparum line 3D7 (AID 1876). Further: potency means the concentration at half of the fitted maximal effect.
[11] abbreviates: measured here: cell count channel max response.
Where [12] appears, read: measured here: lipid channel max response.

On to `CN1[C@@H](CC(=O)c2ccccc2)CCC[C@H]1C[C@H](O)c1ccccc1`, for which the compound was called inactive in [1]. Further, the activity change, negative = inhibition in [2] is -1.25% (inactive). In addition, the max response in experiment [2] (setting [11]) worked out at 24.6%; in experiment [2] (setting [12]), 23.7%. The Potency entry in experiment [3] and in [4] was “inactive” in each case.
For the compound `O=c1[nH]c2cc(C(F)(F)F)ccc2n1-c1cc(C(F)(F)F)ccc1O`, the outcome in [5] and in experiment [1] was inactive. Besides, the activity change, negative = inhibition in experiment [2] was -0.787% (inactive). Further, the figures for the max response in [2] (setting [11]) and in experiment [2] (setting [12]) were 34.5% and 34%, respectively. In addition, the Potency result in [3] and in experiment [4] was “inactive” throughout. The Potency was 4.47 µM (active) in [6], 3.98 µM (active) in [7] and 10 µM (active) in [8].
On to `CC1(C)CCC=[N+]1[O-]`, for which the call in experiment [5] and in experiment [1] was inactive. For the same compound, in experiment [2], the activity change, negative = inhibition is 0.483% (inactive). Moreover, the max response in experiment [2] (setting [11]) was -28.1%; in [2] (setting [12]) it was -25.6%. Also, the Potency entry in [3], in experiment [4], in experiment [9], in experiment [6], in experiment [7] and in [10] was “inactive” throughout. Moreover, in [8], the Potency entry is “inactive”.
As to `CC(C)NCC(O)COc1cccc2ccccc12` (stereo not drawn), in experiment [1], the compound was classed as inactive. Moreover, the activity change, negative = inhibition in experiment [2] is 10.9% (inactive). Also, the values for the max response in experiment [2] (setting [11]) and in experiment [2] (setting [12]) were 7.26% and 23.9%, respectively. The Potency result in experiment [3], in experiment [4] and in experiment [9] was “inactive” in each case. The Potency in [6] was 4.47 µM (active); in experiment [7], 2.51 µM (active); in experiment [8], 11.2 µM (active).
On to `N#C/C(=C\c1ccc(O)c(O)c1)C(=O)c1ccc(O)c(O)c1`, for which the outcome in experiment [5] and in experiment [1] was inactive. In addition, in [2], the activity change, negative = inhibition was -0.353% (inactive). Besides, the max response was 19.5% in [2] (setting [11]) and 19.3% in experiment [2] (setting [12]). The Potency was 0.282 µM (active) in experiment [3] and 10 µM (active) in experiment [10]. Further, the Potency entry in experiment [4] and in experiment [9] was “inactive” in each case.
With `O=C(/C=C/c1ccc(O)cc1)c1ccc(O)cc1O`, in experiment [1], the outcome was inactive. Moreover, the activity change, negative = inhibition in experiment [2] was 6.63% (inactive) and 0.947% (inactive). Besides, the max response in experiment [2] (setting [11]) was 1.72% and 46.2%; in [2] (setting [12]) it was 5.97% and 48.5%. Moreover, the Potency entry in experiment [3] and in experiment [4] was “inactive” in each case. Further, the Potency was 10 µM (active) in [6], 7.94 µM (active) in experiment [7] and 12.6 µM (active) in experiment [8].
With `NC(N)=NC(=O)c1nc(Cl)c(N2CCCCCC2)nc1N`, the compound was called inactive in experiment [5] and in experiment [1]. Also, the activity change, negative = inhibition in experiment [2] is -1.28% (inactive) and 0.178% (inactive). For the same compound, the max response in [2] (setting [11]) was 5.25% and -33%; in [2] (setting [12]), 6.67% and -33.1%. Further, the Potency entry in experiment [3] and in [4] was “inactive” in each case. In addition, the Potency in [6] is 8.91 µM (active); in experiment [7] it was 12.6 µM (active); in experiment [10] it was 4.47 µM (active); in experiment [8], 7.94 µM (active).
Turning to `C=CC(N)CCC(=O)O` (stereo not drawn), in [1], the compound was called inactive. For the same compound, the activity change, negative = inhibition in experiment [2] was 4.04% (inactive). Further, the max response in experiment [2] (setting [11]) came to 13.5%; in [2] (setting [12]), 19.4%. Moreover, the Potency entry in [3], in experiment [4], in experiment [9], in experiment [6], in experiment [7] and in experiment [10] was “inactive” each time. Besides, the Potency result in experiment [8] is “inactive”.
For `COc1cc(C(O)CO)ccc1OS(=O)(=O)O` (stereo not drawn), in experiment [1], the compound was called inactive. For the same compound, the activity change, negative = inhibition in [2] is 0.915% (inactive). For the same compound, the values for the max response in experiment [2] (setting [11]) and in experiment [2] (setting [12]) were -36.7% and -37%, respectively. The Potency result in experiment [3], in [4], in experiment [9], in experiment [6], in experiment [7] and in experiment [10] was “inactive” throughout. Moreover, the Potency result in experiment [8] is “inactive”.
Take `O=C(O)c1cc(=O)c2c(Cl)cc(Cl)cc2[nH]1`: the call in experiment [5] and in experiment [1] was inactive. For the same compound, the activity change, negative = inhibition in experiment [2] was 4.31% (inactive) and -0.435% (inactive). The max response in experiment [2] (setting [11]) was 15.8% and 12.6%; in experiment [2] (setting [12]), 22.3% and 11.7%. Besides, the Potency entry in experiment [3], in experiment [4], in [9], in experiment [6], in experiment [7] and in [10] was “inactive” throughout. In experiment [8], the Potency entry was “inactive”.
With `CN1CCc2cc(O)c(O)cc2C(c2ccccc2)C1` (stereo not drawn), the compound was classed as inactive in [1]. In addition, the activity change, negative = inhibition in [2] was -0.441% (inactive). The max response was determined as 31.9% in experiment [2] (setting [11]) and 29.5% in experiment [2] (setting [12]). In addition, the Potency entry in experiment [3], in [4] and in [9] was “inactive” each time. Further, the Potency in [6] is 11.2 µM (active); in [7] it was 10 µM (active); in experiment [8] it was 12.6 µM (active).
Turning to `OCC1O[C@H](O)C(Cl)C(O)C1O` (stereo partly drawn), in experiment [1], the result was inactive. Moreover, the activity change, negative = inhibition in [2] was 0.529% (inactive). Besides, the max response is -14.2% in experiment [2] (setting [11]) and -14.7% in experiment [2] (setting [12]). Also, the Potency result in experiment [3], in experiment [4], in [9], in experiment [7], in [10] and in [8] was “inactive” throughout.
For `Ic1ccc(N2CCN(Cc3c[nH]c4ncccc34)CC2)cc1`, the compound was called inactive in experiment [5] and in [1]. Besides, the activity change, negative = inhibition in [2] was 0.316% (inactive). Further, the values for the max response in experiment [2] (setting [11]) and in experiment [2] (setting [12]) were -23.2% and -22.2%, respectively. Besides, the Potency result in experiment [3], in [4] and in experiment [9] was “inactive” in each case.
As to `CN(C)CCC(c1ccc(Cl)cc1)c1ccccn1` (stereo not drawn), in [1], the call was inactive. For the same compound, the activity change, negative = inhibition in experiment [2] is 1.75% (inactive). Further, the max response in experiment [2] (setting [11]) was 45.4%; in experiment [2] (setting [12]), 46%. Also, the Potency result in experiment [3], in experiment [4], in experiment [9] and in experiment [8] was “inactive” in each case.
As to `O=C(O)CNC(=O)C(CS)Cc1ccccc1` (stereo not drawn), the result in experiment [1] was inactive. The activity change, negative = inhibition in experiment [2] was 0.149% (inactive). Further, the max response was -2.09% in [2] (setting [11]) and -2.71% in experiment [2] (setting [12]). The Potency entry in experiment [3], in experiment [4], in [9], in experiment [6], in experiment [7] and in experiment [10] was “inactive” throughout. For the same compound, in experiment [8], the Potency entry is “inactive”.
As to `Fc1cccc(/C=N/N=C/c2cccc(F)c2)c1`, the call in [1] was inactive. The activity change, negative = inhibition in experiment [2] is 2.18% (inactive). Further, the max response in [2] (setting [11]) was -17.3%; in experiment [2] (setting [12]) it was -14.5%. In addition, the Potency entry in [3], in experiment [4], in experiment [9], in experiment [6], in experiment [7] and in experiment [8] was “inactive” each time.
In the case of `COc1cccc(OC)c1OCCNCC1COc2ccccc2O1` (stereo not drawn), the compound was called inactive in [1]. For the same compound, the activity change, negative = inhibition in [2] is 3.94% (inactive) and -4.43% (inactive). The max response in experiment [2] (setting [11]) is 10.2% and -61.3%; in experiment [2] (setting [12]) it was 14.3% and -62.3%. Besides, the Potency entry in experiment [3], in [4] and in experiment [9] was “inactive” throughout. For the same compound, the Potency in [6] was 7.94 µM (active).
In the case of `CNCC[C@H](Oc1ccc(C(F)(F)F)cc1)c1ccccc1`, the outcome in [5] and in [1] was inactive. Also, the Potency result in [4] and in experiment [9] was “inactive” in each case.
For `CC(C)(C)NCC(O)COc1nsnc1N1CCOCC1` (stereo not drawn), in [1], the call was inactive. Moreover, the Potency entry in [3], in [4], in experiment [9], in [10] and in experiment [8] was “inactive” throughout.
For `S=c1[nH]c2ccccc2s1`, in experiment [2], the activity change, negative = inhibition was 12% (inactive). For the same compound, the max response in experiment [2] (setting [11]) stood at 14.4%; in experiment [2] (setting [12]), 29.5%.
On to `C[N+](C)(CCCCCC[N+](C)(C)CCCN1C(=O)c2cccc3cccc(c23)C1=O)CCCN1C(=O)c2cccc3cccc(c23)C1=O`, for which the call in experiment [5] and in experiment [1] was inactive. The Potency in [3] is 3.55 µM (active); in experiment [4] it was 5.62 µM (active); in experiment [6] it was 0.794 µM (active); in [7], 0.316 µM (active); in [10], 0.0631 µM (active); in [8], 0.631 µM (active). Further, the Potency entry in [9] was “inactive”.
